Shiga inhibitor = Shiga toxin inhibition; Vero cells, Shiga toxin protein synthesis inhibition reporter; inhibition, % at 38.7 µM; 290,000 compounds, 9.2% hits; AID 2315; in the data active = inhibition mostly above about 28%, no sharp cut-off; inactive = mostly below about 43%; note: 0% is about no effect
CHX counter = affects cycloheximide protein synthesis inhibition readout, counter-screen | max response, % | 300,000 compounds, 12% hits | cell reporter, cycloheximide protein synthesis inhibition counterscreen; in the data active = max response mostly above about 13%, no sharp cut-off; inactive = mostly below about 14%; note: read at 38.3 µM for the half of the compounds with a filed dose; 0% is about no effect
MARV entry inh = inhibitors of Marburg virus binding or cell entry; Marburg virus pseudotyped entry inhibition, cell reporter; 300,000 compounds, 1.8% hits; Potency, µM (highest dose often 37.8 µM), for inactives: at the highest dose activity change, negative = inhibition, usual class: inhibitors; calls by dose curve; tested in HEK293 cells; note: potency is the fitted concentration of half-maximal effect; % is set by controls: 0 for no effect and ±100 for the full control effect
HCV inhibitor = blocks hepatitis C virus. Huh7.5.1 HCVcc-Cre infection, luciferase reporter, 44 h. Potency, µM (top dose mostly 41.8 µM), inactives show top-dose activity change, negative = inhibition, usual class: inhibitors. 340,000 compounds, 3.4% hits; active = well fitted inhibition curve with a large enough effect; inconclusive = small, poorly fitted or top-dose-only effect, or another doubt; inactive = no such curve, though single readings can be large or run the other way; note: potency is the fitted concentration of half-maximal effect; % is set by controls: 0 for no effect and ±100 for the full control effect
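Reporter virus HCVcc-Cre (~0.5 moi) infects cells exposed to compound; seeding density 1,000 cells/well with 4 h settling beforehand. Luminescence, 15 sec read, taken 44 h post-infection following a 15 min RT substrate incubation.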
Lassa entry inh = blocks Lassa virus binding to or entry into cells. Potency, µM (doses to about 37.9 µM), for inactives: at the top dose activity change, negative = inhibition, actives largely listed as inhibitors. 300,000 compounds, 1.2% hits. Lassa virus pseudotype entry inhibition, cell reporter; calls by dose curve; tested in HEK293 cells; note: potency is the fitted concentration of half-maximal effect; % is set by controls: 0 for no effect and ±100 for the full control effect; nearly all actives have a fitted effect of over 50% in size
FMDV inh = foot and mouth disease virus antiviral activity. FMDV antiviral cell-based qHTS. Potency, µM (doses to about 57.9 µM), without a hit: at the highest dose activity change, negative = inhibition, hits mostly inhibitors. 410,000 compounds, 1.2% hits. AID 1159524; calls by dose curve; tested in HEK293T cells; note: read-out not given here; potency is the fitted concentration of half-maximal effect; % is set by controls: 0 for no effect and ±100 for the full control effect; nearly all actives have a fitted effect of over 45% in size
* = called active by the depositor; ? = inconclusive; nt = not tested or not shown; [ ] = another dose, or the depositor's remark. The list is not random: actives were taken first. Their share in the collection is about 13%.

SMILES	Shiga inhibitor	CHX counter	MARV entry inh	HCV inhibitor	Lassa entry inh	FMDV inh
CCOC(=O)[C@]12Cc3c(cc(OC)c(OC)c3OC)[C@H]1N(C)C(=O)c1cc(OC)ccc12	nt	nt	nt	nt	nt	10µM*
O=C(Nc1nnc(-c2ccccc2Cl)o1)c1cccnc1	58.2*	18.9*	8.7%	-4.7%	?	53.4%
COc1cccc(CNC(=O)CSC(=S)N2CCCC2)c1	nt	nt	-3.3%[46.1 µM]	8.8%	-9.5%	-5.3%
CC(=O)Nc1ccc2c(c1)ncn2-c1ccccc1	56.4*	48.9*	?	10.4%	3.1%	55.7%
COC(=O)c1ccccc1NC(=O)Cc1noc2ccc(C)cc12	nt	nt	nt	nt	-10.7%[46.1 µM]	-14.5%
Cc1ccc(NC(=O)N2CCc3ccccc32)cc1	20.4	20.8*	?	?	?	-55.1%
O=C(CCC1CC(=O)Nc2ccccc21)NCc1ccc(F)cc1 (centres undefined)	-12.5	1.3	11.7%	nt	-36.2%[14.3 µM]	1.5%
Cc1ccc(O)c(NC2=C(Cl)C(=O)N(Cc3ccccc3)C2=O)c1	-2.0	-2.1	-45.7%[46.1 µM]	-19.4%	1.5%[46.1 µM]	6.7%
CC(C)N(Cc1c(O)ccc2c(=O)c(-c3ccc(Cl)cc3)coc12)C(C)C	nt	17.5*	nt	?	nt	27.5%
O=S(=O)(Nc1nnc(C2CC2)s1)c1ccccc1	-8.1	-2.7	nt	18.5%	nt	-5.9%
COc1ccc(N2CCN(C(=O)c3cnc(SC)nc3C)CC2)cc1	nt	nt	nt	nt	23.4%[46.1 µM]	-12.1%
C=CCn1c(=NC(=O)C2COc3ccccc3O2)sc2cccc(OC)c21 (centres undefined)	21.9	-2.0	nt	4.3%	nt	0.0%
COc1cccc2cc(C(=O)c3ccccc3)oc12	166.1*	67.8*	-1.2%[46.1 µM]	-0.3%	?	20.6%
Nc1nnc(-c2ccccc2)s1	10.0	6.3	9.7%	2.4%	14.2%	14.1%
CCCCNS(=O)(=O)c1ccc(NC(=O)C2CCCO2)cc1 (centres undefined)	15.2	-2.8	-4.4%	9.6%	-6.8%	-3.5%
Cc1cc(C(=O)Nc2cccnc2)cs1	15.2	11.8*	9.7%	12.9%	39.7%[14.3 µM]	29.6%
O=C1CC(C(=O)Nc2ccc(Cl)cc2)n2ncnc2N1 (centres undefined)	35.8	-2.6	?	18.4%	0.6%	-3.6%
CC(C)CCNC(=S)Nc1ccccc1F	-3.1	-2.8	0.1%	?	-16.8%	26.6%
Cc1cccc(NC(=O)CSc2nnc3[nH]c(=O)cc(-c4ccccc4)n23)c1C	nt	nt	nt	nt	6.3%[46.1 µM]	19.3%
CC1(c2nnc(-c3ccncc3)o2)CC(c2ccc(Cl)cc2)=NO1 (centres undefined)	nt	nt	nt	11.2µM*	nt	?
CCOC(=O)C1=C(C)NC(C)=C(C(=O)OCC)C1C(=O)OCC(=O)NCc1ccco1	nt	nt	?	?	?	-1.6%
Cc1ccc(CN(Cc2cc3cc4c(cc3[nH]c2=O)OCCO4)Cc2nnnn2Cc2ccco2)cc1	5.8	11.0	?	?	?	-14.0%
O=c1[nH]c2ccccc2c2ccccc12	-19.9	-3.2	?	14.1µM*	15.1%	-3.4%
COc1cccc(C(=O)Nc2cccc(NC(=O)c3ccccc3Cl)c2)c1	23.1	12.7	nt	-17.8%	nt	-8.7%
COc1ccccc1CNC(=O)CSc1ncc2c(n1)-c1ccc(Cl)cc1N(Cc1ccccc1)S2(=O)=O	nt	nt	nt	nt	26.7%[46.1 µM]	-22.9%
SMILES	Shiga inhibitor	CHX counter	MARV entry inh	HCV inhibitor	Lassa entry inh	FMDV inh
O=C(Nc1ccnn1C1CCN(C(=O)c2ccccc2C(F)(F)F)CC1)C1CC1	40.2	26.6*	-1.5%	5.0%	?	14.6%
O=C(CSc1nc2ccccc2c(=O)n1CC1CCCO1)NCC1CCCO1 (centres undefined)	-25.6	-2.6	3.6%	13.2%	-2.4%	-6.9%
CSc1ccccc1C(=O)N1CCc2ccccc2C1	45.6	16.3*	?	19.4%	19.8%	31.5%
CNC(=O)c1ccc(NC(=O)c2ccc3c(=O)n4c(nc3c2)CCC4)cc1	nt	nt	nt	9.1%	nt	-17.6%
COC(=O)[C@@H](NCc1cccc(CN([C@H](C(=O)OC)C(C)C)S(C)(=O)=O)c1)C(C)C	-0.7	0.9	nt	-13.7%	nt	-23.0%
COC(=O)c1ccccc1NC(=O)CSc1nnc(-c2ccc(C)cc2)o1	54.7*	32.8*	nt	-8.2%	nt	nt
Cc1ccc(C)c(N2CCN(C(=O)Nc3ccc4c(c3)N(C)C(=O)CS4)CC2)c1	6.5	-2.2	nt	10µM*	nt	15.8µM*
CC1(c2nnc(-c3cccc(Cl)c3)o2)CC(c2cccc([N+](=O)[O-])c2)=NO1 (centres undefined)	-2.2	-1.6	nt	7.94µM*	nt	-21.9%
COc1ccc(C(=O)Nc2cc(OC)ccc2OC)cc1	23.9	15.0	21.1%	11.2µM*	2.9%	4.5%
Cc1nc2ccc(S(=O)(=O)NCC(=O)Nc3ccc(C)c(Cl)c3)cc2s1	nt	nt	-15.7%[46.1 µM]	nt	19.8%[46.1 µM]	-1.9%
CCN(CC)CCNc1nc(-n2nc(C)cc2C)nc2sc3c(c12)CC(C)(C)OC3	31.3	11.8*	?	11.2µM*	7.94µM*	1.2%
O=C(c1ccco1)N(CCC(c1ccccc1)c1ccco1)Cc1ccco1 (centres undefined)	10.0	7.9	?	24.7%	-28.9%	?
COc1ccc(Cl)cc1NC(=O)c1ccco1	-8.3	-2.8	1.3%	11.2µM*	0.2%	-10.3%
COc1ccc(NC(=O)Nc2ccccn2)cc1OC	62.4*	33.8*	nt	-7.0%	nt	62.7%
Cc1cnc(C(=O)OCC(=O)NC2CCCCC2)cn1	1.4	-2.1	-1.4%[46.1 µM]	-1.5%	-2.6%	-9.9%
COc1cccc(N2CCN(CC(=O)Nc3nnc(-c4ccccc4)s3)CC2)c1	0.6	-2.5	?	6.31µM*	0.794µM*	15.8µM*
Cc1ccc(N=C2NC(=O)/C(=C/c3cccn3C)S2)c(C)c1	21.4	6.3	?	-27.4%	?	-3.1%
CCOc1cc(-c2nc(-c3ccccc3)c(-c3cc([N+](=O)[O-])ccc3C)[nH]2)ccc1O	4.7	0.6	?	?	9.2%	?
COc1ccc(-n2sc3ccc(F)cc3c2=O)cc1	nt	nt	nt	2.82µM*	nt	-59.0%
CCOc1cc(NC(=O)C2CC2)c(OCC)cc1NC(=O)c1cc(OC)c(OC)c(OC)c1	-2.7	-2.8	10.9%[46.1 µM]	?	1.9%[46.1 µM]	-4.2%
Cc1ccc(CN2CCN(CCC(C)C)C(CCO)C2)s1 (centres undefined)	-17.9	1.2	3.2%[46.1 µM]	8.9%	6.1%	-17.1%
CCOC(=O)N1CCN(C(=O)COC(=O)c2ccc(S(=O)(=O)N(CC)CC)cc2)CC1	nt	nt	?	16.7%	2.7%	-13.7%
COc1ccc2c(c1)nc(SCC(C)O)n2C (centres undefined)	20.4	11.8*	-0.7%	3.5%	2.8%	0.0%
O=C(CCc1nc(-c2ccccc2)no1)N1CCCC1	21.0	14.2	12.1%	-2.9%	0.5%	19.0%
CC(=O)C12OC(C)(C)OC1CC1C3CCC4=CC(=O)C=CC4(C)C3(F)C(O)CC12C (centres undefined)	nt	nt	-2.1%[46.1 µM]	3.7%	-3.3%[46.1 µM]	-6.9%
O=C(N/N=C/c1cccc(Br)c1)c1ccc(Br)cc1	33.4	22.2*	-13.5%[46.1 µM]	-16.0%	2.2%[46.1 µM]	-8.1%
COCCn1nnnc1C(c1ccc(OC)cc1OC)N1CCN(c2ccccc2)CC1 (centres undefined)	-15.4	-1.2	?	8.5%	7.6%	-15.3%
O=C(/C=C/c1ccccc1)N1CCN(Cc2nc3ccccc3c(=O)[nH]2)CC1	-15.0	-3.6	2.7%	-24.8%	?	nt
CCOc1cc(/C=C2\SC(=O)N(c3ccc(O)cc3)C2=O)ccc1O	49.9*	9.3*	nt	-21.8%	nt	11.4%
